Compounds with a hit are over-represented: about 6.7% of the library has one in this group of screens.
KB-3-1 tox – qHTS assay for MDR1-selective chemotherapeutics: Primary screen using the parental adenocarcinoma cell KB-3-1; KB-3-1 viability, CellTiter-Glo ATP luminescence, 72 h; Potency, µM (top dose mostly 46.1 µM), most hits filed as cytotoxic; hit rate 1.4% among 400,000; AID 1347075, 2019; note: % is set by controls: 0 for no effect and ±100 for the full control effect; nearly all actives have a fitted effect of over 60% in size
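Multi-concentration cytotoxicity screen in KB-3-1 cells grown in DMEM lacking phenol red with 10% FBS. After 72 h at 37 °C with compound, ATP-dependent luminescence was recorded.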
KB-V1 MDR tox – qHTS assay for MDR1-selective chemotherapeutics: Primary screen using the drug-selected MDR subline cells KB-V1. hit rate 3.4% among 400,000. Potency, µM (series often up to 46.1 µM), usual class: cytotoxic. KB-V1 MDR cells viability, CellTiter-Glo, 72 h; note: % is set by controls: 0 for no effect and ±100 for the full control effect; nearly all actives have a fitted effect of over 60% in size
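Cells of the MDR subline KB-V1 are plated, dosed with compound at multiple concentrations, and incubated 72 h at 37 degrees C; CellTiter-Glo is then added and luminescence read after 10 min.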
PINK1 expr mod – A Quantitative High throughput Screen to Identify Chemical Modulators of PINK1 Expression. PINK1 immunofluorescence, high-content cytometry, 24 h. Potency, µM (top dose mostly 76.6 µM), without a hit: top-dose activation (PINK1 increase), hits mostly activators. hit rate 0.2% among 410,000. AID 624263, 2012; active = well fitted activation curve with a large enough effect; inconclusive = small, poorly fitted or top-dose-only effect; cell line not stated here; note: % of control where 0% means no effect; nearly all actives have a fitted effect of over 65% in size
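Measures PINK1 amount and localization on or inside mitochondria by immunofluorescence. Stable cells get compounds at 5 concentrations for 24 hours before fixation and staining; CCCP controls included.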
MCF10A rerep – A quantitative high throughput screen for small molecules that induce DNA re-replication in MCF 10a normal breast cells | MCF 10A DNA re-replication, Hoechst nuclear intensity, 48 h | Potency, µM (doses to about 46.1 µM), for the others: at the highest dose activity, positive = re-replication, actives largely listed as activators | hit rate 2.9% among 350,000 | AID 624296, 2012; note: % of control where 0% means no effect; nearly all actives have a fitted effect of over 50% in size
SW480 rereplic – A quantitative high throughput screen for small molecules that induce DNA re-replication in SW480 colon adenocarcinoma cells; SW480 DNA re-replication, Hoechst DNA content imaging, 48 h; Potency, µM (top dose mostly 46.1 µM), without a hit: at the top dose re-replication activation, usual class: activators; hit rate 1.8% among 340,000; AID 624297, 2012; note: % of control where 0% means no effect; nearly all actives have a fitted effect of over 55% in size
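First, 250 cells per well were seeded. Next, compound or vehicle (23 nL) was pinned in, plates sat 48 hr at 37 C. Finally Hoechst was added for 40 min before fluorescence scanning.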
Active calls of the source: *; ! = not active in a repeat; [ ] = another dose, or the depositor's remark. Unless noted, calls come from the whole dose curve; as a rule, active = well fitted curve in the direction sought with a large enough effect; inconclusive = small, poorly fitted or top-dose-only effect, or another doubt; inactive = no such curve, though single readings can be large; an effect the other way counts as inactive or inconclusive. Potency is the fitted concentration of half-maximal effect.

How did COc1cccc(CN(C)C(=O)c2cc(S(=O)(=O)NCc3ccccc3)ccc2C)c1OC do in these assays?
KB-3-1 tox: inactive; KB-V1 MDR tox: 18.4µM*; PINK1 expr mod: -0.2%; MCF10A rerep: 2.4%; SW480 rereplic: -7.3%

Results for COc1ccc(COc2cc(-c3cccc(OC)c3)nc3ccc(NC(C)=O)cc23)cc1 ?
KB-3-1 tox: inactive; KB-V1 MDR tox: inactive; PINK1 expr mod: 5.4%; MCF10A rerep: 0.2%; SW480 rereplic: inconclusive

What do the screens show for `Cc1nc(NC(=O)/C=C/c2ccco2)sc1C`?
KB-3-1 tox: 4.11µM*; KB-V1 MDR tox: inconclusive; PINK1 expr mod: 10.6%; MCF10A rerep: inconclusive; SW480 rereplic: 8.2µM*

What do the screens show for `Cc1ccc(NC(=O)c2ccc(-n3cncn3)c([N+](=O)[O-])c2)cc1F`?
KB-3-1 tox: inactive; KB-V1 MDR tox: inactive; PINK1 expr mod: 1.7%; MCF10A rerep: 1.5%; SW480 rereplic: -7.8%

What do the screens show for `CCOc1ccc2nc(N(CCN(CC)CC)C(=O)/C=C/c3cccs3)sc2c1`?
KB-3-1 tox: inactive; KB-V1 MDR tox: inactive; PINK1 expr mod: 12.9%; MCF10A rerep: inconclusive; SW480 rereplic: 29.1µM*

What do the screens show for `CCS(=O)(=O)N1CCc2cc(C(=O)N3CCN(c4cccc(C(F)(F)F)c4)CC3)ccc21`?
KB-3-1 tox: 16.4µM*; KB-V1 MDR tox: inconclusive; PINK1 expr mod: 0.4%

Results for CCN1CCN(Cc2ccc(NC(=O)c3cc(NC(=O)c4cncc(-c5cccs5)c4)cc(OC)c3)cc2C(F)(F)F)CC1 ?
KB-3-1 tox: inconclusive; KB-V1 MDR tox: 18.4µM*!; PINK1 expr mod: -1.2%; MCF10A rerep: 23.1µM*; SW480 rereplic: inconclusive

What do the screens show for `COc1ccc(/C=C2/SC(=O)N(CCC(=O)Nc3ccccc3C(=O)O)C2=S)cc1`?
KB-3-1 tox: inactive; KB-V1 MDR tox: inactive; PINK1 expr mod: -1.9%; MCF10A rerep: 6.5%; SW480 rereplic: -0.2%

Results for COc1cc(NC(=O)c2cc(-c3cccs3)on2)cc(OC)c1OC ?
KB-3-1 tox: inconclusive; KB-V1 MDR tox: 6.51µM*; PINK1 expr mod: 5.6%; MCF10A rerep: inconclusive; SW480 rereplic: inconclusive

How did O=C(CSc1nnc(-c2ccncc2)n1-c1ccccc1)N1CCN(c2ccc(Cl)cc2)CC1 do in these assays?
KB-3-1 tox: inactive; KB-V1 MDR tox: 16.4µM*; PINK1 expr mod: 7.2%; MCF10A rerep: inconclusive; SW480 rereplic: -10.4%

What do the screens show for `Clc1ccc(OCCN2CCN(c3ncnc4sccc34)CC2)cc1`?
KB-3-1 tox: inconclusive; KB-V1 MDR tox: 2.91µM*; PINK1 expr mod: 1.3%; MCF10A rerep: 8.0%; SW480 rereplic: 3.4%

How did CN(CC(=O)Nc1ccc(F)cc1)C(=O)COC(=O)c1cc(S(=O)(=O)N(C)C)ccc1N1CCCC1 do in these assays?
KB-3-1 tox: inactive; KB-V1 MDR tox: inactive; PINK1 expr mod: -0.9%; MCF10A rerep: -3.1%; SW480 rereplic: -5.4%

Results for CCOC(=O)c1ccc(N2C(=O)c3n[nH]c(C)c3C2c2ccccn2)cc1 (centres undefined) ?
KB-3-1 tox: inactive; KB-V1 MDR tox: inactive; PINK1 expr mod: 0.7%; MCF10A rerep: 3.2%; SW480 rereplic: -2.3%

What do the screens show for `O=C(CN1C(=O)COc2ccc(S(=O)(=O)N3CCCCC3)cc21)NCc1ccccc1Cl`?
KB-3-1 tox: inactive; KB-V1 MDR tox: inactive; PINK1 expr mod: -0.2%; MCF10A rerep: 6.7%; SW480 rereplic: -18.8%

Results for COC(=O)c1cccc(NS(=O)(=O)c2ccc(OC)cc2)c1C ?
KB-3-1 tox: 8.2µM*; KB-V1 MDR tox: 9.2µM*; PINK1 expr mod: 20.9%; MCF10A rerep: 5.8µM*; SW480 rereplic: inconclusive

Results for CCOC(=O)c1cc2c(=O)n3cccc(C)c3nc2n(Cc2ccco2)c1=NC(=O)c1ccc(C)cc1 ?
KB-3-1 tox: inactive; KB-V1 MDR tox: inactive; PINK1 expr mod: 5.6%; MCF10A rerep: -1.4%; SW480 rereplic: -8.1%

How did Cc1ccc2c3c1C(=O)C(=O)N3C(C)(C)CC2C (centres undefined) do in these assays?
KB-3-1 tox: inactive; KB-V1 MDR tox: inactive; PINK1 expr mod: 3.4%[38.3 µM]; MCF10A rerep: 25.9µM*; SW480 rereplic: inconclusive

Results for Cc1ccc(-c2cnc(N3CCC(C(N)=O)CC3)s2)cc1 ?
KB-3-1 tox: inactive; KB-V1 MDR tox: inactive

Results for CCOc1cc(-c2c(C)c(CC)nc(N)c2C#N)ccc1O ?
KB-3-1 tox: inconclusive; KB-V1 MDR tox: 18.4µM*; PINK1 expr mod: 3.9%; MCF10A rerep: inconclusive; SW480 rereplic: 16.7%

How did COc1ccc(CN(C(C)=O)c2ccccc2C(=O)O)cc1 do in these assays?
KB-3-1 tox: inactive; KB-V1 MDR tox: inactive; PINK1 expr mod: 1.1%; MCF10A rerep: 4.8%; SW480 rereplic: 2.3%

Results for CCNc1nc(C23CC4CC(CC(C4)C2)C3)cs1 ?
KB-3-1 tox: inactive; KB-V1 MDR tox: inactive; PINK1 expr mod: 19.8%; MCF10A rerep: 23.1µM*; SW480 rereplic: inconclusive

How did Clc1ccc(C2=Nn3c(nnc3-c3n[nH]c4c3CCC4)SC2)cc1Cl do in these assays?
KB-3-1 tox: inconclusive; KB-V1 MDR tox: 4.61µM*; PINK1 expr mod: 0.0%; MCF10A rerep: inconclusive; SW480 rereplic: inconclusive

How did CC(C)(C)c1cc(C(=O)Nc2ccccc2)ccn1 do in these assays?
KB-3-1 tox: inactive; KB-V1 MDR tox: 20.6µM*; PINK1 expr mod: -2.4%; MCF10A rerep: 4.0%; SW480 rereplic: -6.1%

How did CCOc1ccc(NS(=O)(=O)c2ccc(NC(=S)NC(=O)CC(C)C)cc2)cc1 do in these assays?
KB-3-1 tox: inactive; KB-V1 MDR tox: inconclusive; PINK1 expr mod: inconclusive; MCF10A rerep: inconclusive; SW480 rereplic: inconclusive

What do the screens show for `CC(=O)[C@@H]1[C@@H](C(=O)c2ccccc2)[C@]2(C(=O)Nc3ccccc32)[C@H]2C=Cc3cc(F)ccc3N12`?
KB-3-1 tox: inconclusive; KB-V1 MDR tox: inconclusive; PINK1 expr mod: -1.6%; MCF10A rerep: 20.6µM*; SW480 rereplic: inconclusive

How did Clc1ccc(/C=C/c2ccc3ccccc3n2)cc1Cl do in these assays?
KB-3-1 tox: inconclusive; KB-V1 MDR tox: inactive

Results for COc1cc2c(C#N)c(N3CCCCC3)nc(N)c2c(N)n1 ?
KB-3-1 tox: inconclusive; KB-V1 MDR tox: 8.2µM*; PINK1 expr mod: -1.6%; MCF10A rerep: inconclusive; SW480 rereplic: -2.8%

What do the screens show for `Cc1ccc(NC(=O)COC(=O)c2ccccc2Nc2ccccc2)cc1`?
KB-3-1 tox: inactive; KB-V1 MDR tox: inactive; PINK1 expr mod: 11.3%; MCF10A rerep: -3.6%; SW480 rereplic: -4.3%

How did COc1ccccc1NC(=S)N(Cc1ccco1)Cc1cc2cc(C)cc(C)c2[nH]c1=O do in these assays?
KB-3-1 tox: 6.51µM*; KB-V1 MDR tox: 2.91µM*; PINK1 expr mod: 23.4%; MCF10A rerep: 13µM*; SW480 rereplic: 20.6µM*

Results for COc1ccc(/C=N\NC(=O)c2c(C)nc3ccc(Br)cn23)cc1 ?
KB-3-1 tox: inconclusive; KB-V1 MDR tox: inconclusive; PINK1 expr mod: 5.9%; MCF10A rerep: inconclusive; SW480 rereplic: 2.31µM*

Compound activity from PubChem.
